According to PubChem BioAssay (Tox21):
Several values for one entry are separate records, joined by “and”; a condition that tells them apart may be missing. Equal entries are not always repeated. Records with an inconclusive call do not appear. The source holds several records for some structures; these can differ, active in one and inactive in another. Activity calls are given as the source filed them. Calls follow the shape of the dose curve; as a rule, active = well fitted curve in the direction sought with a large enough effect in the repeat runs; inconclusive = weak or mixed curves; inactive = no such curve, though single readings can be large; an effect the other way counts as inactive or inconclusive.

Experiments:
[1] = A CellTox Green Cytotoxicity Assay to monitor cytotoxicity in HEK293 cells - 40 hour (AID 1224871); also: nearly all actives have a fitted effect of over 45% in size
Outline: (§1)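 HEK293 cells, 600/well, were preincubated 5 hours and then exposed to compounds at 37 C for up to 40 hours. A cell-impermeant cyanine dye staining dead-cell DNA was read by fluorescence at 0, 8, 16, 24, 32 and 40 h time points.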

[2] = qHTS RealTime-Glo MT Cell Viability Assay in HEK293 cells - 16 hour (AID 1224872); also: nearly all actives have a fitted effect of over 50% in size
Outline: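 Reads taken at 0, 8, 16, 24, 32 and 40 h from the same wells. HEK293 cells (600/well) carried RealTime-Glo reagents from seeding, with compound added after a 5 h settle at 37 C.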

[3] = qHTS RealTime-Glo MT Cell Viability Assay in HepG2 cells - 8 hour (AID 1224873); also: nearly all actives have a fitted effect of over 55% in size
Outline: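 HepG2 cells (600/well) mixed with RealTime-Glo MT reagent, settled 5 h at 37 C/5% CO2 before compound addition. Nonlytic NanoLuc luminescence from viable-cell prosubstrate reduction read repeatedly during 40 h treatment at 37 C.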

[4] = qHTS RealTime-Glo MT Cell Viability Assay in HEK293 cells - 40 hour (AID 1224874); settings: RealTime-Glo luminescence; max response: stronger effect = lower value; also: nearly all actives have a fitted effect of over 50% in size
Outline: (§2)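 600 cells/well were plated with the nonlytic NanoLuc/prosubstrate reagent, pre-incubated 5 h, then given 23 nL of compound in DMSO. Incubation at 37 C for 40 h, with luminescence from viable-cell-reduced substrate read repeatedly from 0 h.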

[5] = A CellTox Green Cytotoxicity Assay to monitor cytotoxicity in HEK293 cells - 24 hour (AID 1224875); also: nearly all actives have a fitted effect of over 45% in size
Outline: as §1

[6] = A CellTox Green Cytotoxicity Assay to monitor cytotoxicity in HepG2 cells - 16 hour (AID 1224876); also: nearly all actives have a fitted effect of over 45% in size
Outline: (§3)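 HepG2 cells, 600/well, preincubated 5 h with CellTox Green dye, then exposed to Tox21 compounds in DMSO at 37 C for up to 40 h. Dead-cell DNA fluorescence read at the indicated time point.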

[7] = qHTS RealTime-Glo MT Cell Viability Assay in HepG2 cells - 32 hour (AID 1224877); also: nearly all actives have a fitted effect of over 55% in size
Outline: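 HepG2 suspension premixed with RealTime-Glo reagents is plated at 600 cells per well and left 5 h at 37 C/5% CO2. Compounds in DMSO then go in, and bioluminescence reflecting viable cell number is recorded over 40 h.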

[8] = A CellTox Green Cytotoxicity Assay to monitor cytotoxicity in HepG2 cells - 24 hour (AID 1224878); also: nearly all actives have a fitted effect of over 45% in size
Outline: as §3

[9] = A CellTox Green Cytotoxicity Assay to monitor cytotoxicity in HepG2 cells - 40 hour (AID 1224879); also: nearly all actives have a fitted effect of over 40% in size
Outline: as §3

[10] = qHTS RealTime-Glo MT Cell Viability Assay in HEK293 cells - 0 hour (AID 1224880); also: nearly all actives have a fitted effect of over 45% in size
Outline: as §2
% is scaled to controls: 0 for no effect and ±100 for the full control effect; potency is read from the fitted curve at half-maximal effect.

Oc1ccc(Cl)cc1Cc1ccccc1
49.6 µM (active) and inactive: Potency [3]
inactive and 49.6 µM (active): Potency [7]
inactive and 19.7 µM (active): Potency [9]
inactive and 33.1 µM (active): Potency [6]
inactive and 15.7 µM (active): Potency [8]
active: Potency [1] 11 µM and 21.3 µM | Potency [2] 21.9 µM and 17.6 µM | Potency [4] 21.9 µM and 27.9 µM | Potency [5] 8.71 µM

CC(C)Nc1nc(Cl)nc(NC(C)C)n1
inactive: Potency [1] | Potency [2] | Potency [3] | max response [4] -12.4% and -17.3% | Potency [5] | Potency [6] | Potency [7] | Potency [8] | Potency [9] | Potency [10]

CSc1nc(NC(C)C)nc(NC(C)C)n1
inactive: Potency [1] | Potency [2] | Potency [3] | max response [4] -22.1% | Potency [5] | Potency [6] | Potency [7] | Potency [8] | Potency [9] | Potency [10]

CN(C)c1nc(=O)n(C2CCCCC2)c(=O)n1C
inactive: Potency [1] | Potency [2] | Potency [3] | max response [4] 6.15% and 0.589% | Potency [5] | Potency [6] | Potency [7] | Potency [8] | Potency [9] | Potency [10]

ClC(Cl)(Cl)Br
inactive: Potency [1] | Potency [2] | Potency [3] | max response [4] -0.387% and 6.81% | Potency [5] | Potency [6] | Potency [7] | Potency [8] | Potency [9] | Potency [10]

O=C(O)c1nn(Cc2ccc(Cl)cc2Cl)c2ccccc12
inactive and 107 nM (active): Potency [8]
inactive and 95.2 nM (active): Potency [6] | Potency [9]
inactive: Potency [1] | Potency [2] | Potency [3] | max response [4] -3.1% and 1.84% | Potency [5] | Potency [7] | Potency [10]

CCNCC
inactive: Potency [1] | Potency [2] | Potency [3] | max response [4] -0.119% and -1.58% | Potency [5] | Potency [6] | Potency [7] | Potency [8] | Potency [9] | Potency [10]

CNC(=O)CSP(=S)(OC)OC
inactive: Potency [1] | Potency [2] | Potency [3] | max response [4] -14.6% and -0.812% | Potency [5] | Potency [6] | Potency [7] | Potency [8] | Potency [9] | Potency [10]

CCCCSP(=O)(SCCCC)SCCCC
inactive: Potency [1] | Potency [2] | Potency [3] | max response [4] -17.8% and -14.6% | Potency [5] | Potency [6] | Potency [7] | Potency [8] | Potency [9] | Potency [10]

C=CC(=O)OCC(CC)(COC(=O)C=C)COC(=O)C=C
inactive: Potency [5] | Potency [6] | Potency [10]
active: Potency [1] 4.48 µM and 7.76 µM | Potency [2] 6.33 µM and 12.3 µM | Potency [3] 22.5 µM and 9.77 µM | Potency [4] 3.56 µM and 9.77 µM | Potency [7] 25.2 µM and 12.3 µM | Potency [8] 14.2 µM | Potency [9] 12.6 µM

N#CCCCCC#N
inactive: Potency [1] | Potency [2] | Potency [3] | max response [4] 1.71% and 10.7% | Potency [5] | Potency [6] | Potency [7] | Potency [8] | Potency [9] | Potency [10]

CC(C)(c1ccccc1)c1ccc(O)cc1
active: Potency [1] 24.3 µM and 27.5 µM | Potency [2] 48.6 µM and 30.9 µM | Potency [4] 43.3 µM and 27.5 µM | Potency [5] 21.7 µM and 43.6 µM | Potency [6] 24.5 µM | Potency [8] 48.6 µM and 21.9 µM | Potency [9] 48.6 µM and 24.5 µM
inactive: Potency [7] | Potency [10]
inactive and 49 µM (active): Potency [3]

O=NN(c1ccccc1)c1ccccc1
inactive: Potency [1] | Potency [2] | Potency [3] | max response [4] 1.85% and 24% | Potency [5] | Potency [6] | Potency [7] | Potency [8] | Potency [9] | Potency [10]

Brc1ccc(Br)cc1
inactive: Potency [1] | Potency [2] | Potency [3] | max response [4] 1.04% and 3.61% | Potency [5] | Potency [6] | Potency [7] | Potency [8] | Potency [9] | Potency [10]

COP(=S)(OC)Oc1ccc(S(=O)(=O)N(C)C)cc1
inactive: Potency [1] | Potency [2] | Potency [3] | max response [4] -18.5% and -16.7% | Potency [5] | Potency [6] | Potency [7] | Potency [8] | Potency [9] | Potency [10]

[Cl-].[Cl-].[Cl-].[Fe+3]
inactive: Potency [1] | Potency [2] | Potency [3] | max response [4] 0.374% | Potency [5] | Potency [6] | Potency [7] | Potency [8] | Potency [9] | Potency [10]

C[N+](C)(C)C
inactive: Potency [1] | Potency [2] | Potency [3] | max response [4] 4.13% and -0.266% | Potency [5] | Potency [6] | Potency [7] | Potency [8] | Potency [9] | Potency [10]

O=[N+]([O-])c1ccc(Nc2ccccc2)cc1
active: Potency [2] 27.8 µM | Potency [4] 27.8 µM and 21.9 µM
inactive: Potency [1] | Potency [3] | Potency [5] | Potency [6] | Potency [7] | Potency [8] | Potency [9] | Potency [10]

CNC(=O)Oc1cccc2c1OC(C)(C)C2
inactive: Potency [1] | Potency [2] | Potency [3] | max response [4] -0.656% and 0.539% | Potency [5] | Potency [6] | Potency [7] | Potency [8] | Potency [9] | Potency [10]

CCOS(=O)(=O)OCC
inactive: Potency [1] | Potency [2] | Potency [3] | max response [4] 6.05% | Potency [5] | Potency [6] | Potency [7] | Potency [8] | Potency [9] | Potency [10]

CCOP(=S)(OCC)SCn1c(=O)oc2cc(Cl)ccc21
active: Potency [2] 26.3 µM and 19.5 µM | Potency [4] 29.5 µM
inactive: Potency [1] | Potency [3] | Potency [5] | Potency [6] | Potency [7] | Potency [8] | Potency [9] | Potency [10]

N#Cc1nn(-c2c(Cl)cc(C(F)(F)F)cc2Cl)c(N)c1S(=O)C(F)(F)F (centres undefined)
inactive: Potency [1] | Potency [3] | Potency [5] | Potency [6] | Potency [7] | Potency [8] | Potency [9] | Potency [10]
active: Potency [2] 22 µM and 21.3 µM | Potency [4] 24.7 µM

ClCC(Cl)CCl
inactive: Potency [1] | Potency [2] | Potency [3] | max response [4] 3.83% and -1.84% | Potency [5] | Potency [6] | Potency [7] | Potency [8] | Potency [9] | Potency [10]

CCCCOCCOC(C)=O
inactive: Potency [1] | Potency [2] | Potency [3] | max response [4] 4.03% and 1.95% | Potency [5] | Potency [6] | Potency [7] | Potency [8] | Potency [9] | Potency [10]

N#Cc1cccnc1
inactive: Potency [1] | Potency [2] | Potency [3] | max response [4] -3.64% and -3.39% | Potency [5] | Potency [6] | Potency [7] | Potency [8] | Potency [9] | Potency [10]

O=C1CCCO1
inactive: Potency [1] | Potency [2] | Potency [3] | max response [4] 17.8% and -9.6% | Potency [5] | Potency [6] | Potency [7] | Potency [8] | Potency [9] | Potency [10]

O=[N+]([O-])/N=C1\NCCN1Cc1ccc(Cl)nc1
inactive: Potency [1] | Potency [2] | Potency [3] | max response [4] 1.13% and 0.238% | Potency [5] | Potency [6] | Potency [7] | Potency [8] | Potency [9] | Potency [10]

CC1(C)Cc2cccc(O)c2O1
inactive: Potency [1] | Potency [2] | Potency [3] | max response [4] 1.32% and -0.986% | Potency [5] | Potency [6] | Potency [7] | Potency [8] | Potency [9] | Potency [10]

CC(C)Nc1ccc(Nc2ccccc2)cc1
inactive and 49 µM (active): Potency [6]
active: Potency [1] 48.8 µM and 49 µM | Potency [2] 17.3 µM and 19.5 µM | Potency [3] 48.8 µM and 38.9 µM | Potency [4] 17.3 µM and 17.4 µM | Potency [5] 48.8 µM and 54.9 µM | Potency [7] 54.7 µM | Potency [8] 43.6 µM | Potency [9] 43.6 µM | Potency [10] 7.73 µM and 19.5 µM

COc1ccc(CO)cc1
inactive: Potency [1] | Potency [2] | Potency [3] | max response [4] 11.4% and -15.8% | Potency [5] | Potency [6] | Potency [7] | Potency [8] | Potency [9] | Potency [10]

CN(C)c1ccccc1
inactive: Potency [1] | Potency [2] | Potency [3] | max response [4] 0.0564% and 11.3% | Potency [5] | Potency [6] | Potency [7] | Potency [8] | Potency [9] | Potency [10]

CCOC(=O)c1ccccc1N
inactive: Potency [1] | Potency [2] | Potency [3] | max response [4] -0.283% and 0.344% | Potency [5] | Potency [7] | Potency [10]
inactive and 49 µM (active): Potency [6] | Potency [8]
inactive and 54.9 µM (active): Potency [9]

CCCCCCCC[N+](C)(CCCCCCCC)CCCCCCCC
active: Potency [1] 24.5 µM and 27.6 µM and 12.3 µM | Potency [2] 2.75 µM and 1.1 µM and 6.16 µM | Potency [3] 17.3 µM and 30.9 µM and 17.4 µM | Potency [4] 173 nM and 138 nM and 1.1 µM | Potency [5] 21.8 µM and 21.9 µM and 9.77 µM | Potency [6] 15.5 µM and 21.9 µM and 17.4 µM | Potency [7] 9.75 µM and 19.5 µM and 8.71 µM | Potency [8] 9.75 µM and 19.5 µM and 15.5 µM | Potency [9] 13.8 µM and 19.5 µM
inactive: Potency [10]
